For 40 compounds, Inhibition results are on record in ChEMBL document CHEMBL1157539, “Thousands of chemical starting points for antimalarial lead identification” (Nature, 2010).

By Inhibition is commonly meant the relative decrease from the control value, in per cent. Read a low Inhibition as little suppression.

Each structure is given as a SMILES string.

The subject of this assay is Plasmodium falciparum. Description: GSK_TCMDC: Inhibition of Plasmodium falciparum 3D7 in whole red blood cells, using parasite LDH activity as an index of growth. Test compounds present at 2uM. Type of assay: functional.
The compound `CCNc1cc(C)nc(Nc2ccc(NC(=O)c3ccco3)cc2)n1` showed an Inhibition of 95%. As to `Cl.O=c1cc(NCCCNCc2cc3c(Cl)cc(Cl)cc3[nH]2)[nH]c2ccccc12`, the Inhibition was 100%.

For the compound `CS(=O)(=O)Cc1ccc(Nc2nccc(N3CCCc4cc(NC(=O)Nc5cccc(C(F)(F)F)c5)ccc43)n2)cc1`, the Inhibition stood at 100%. In the case of `COc1ccc(C(=O)CCC(=O)N(Cc2ccc(-c3ccc(CNCCc4ccccc4)cn3)cc2)C(C)CN(C)C)cc1F.O=C(O)C(F)(F)F` (stereo not given), the Inhibition is recorded as 98%.

Regarding `CCCCN1CCN(CCCCNc2c3ccccc3nc3ccccc23)CC1.Cl`, the Inhibition was 100%. With `CCCCC(=O)N(CCOC)Cc1ccc(-c2ccc(CNCCC)cn2)cc1.O=C(O)C(F)(F)F`, the Inhibition came out at 99%. With `COc1ccc(Cl)cc1NC(=O)C(C)Nc1ccc(-c2ccccc2)cc1` (stereo not given), the Inhibition is 91%. The value for `Cl.Clc1ccc2c(N3CCN(CCN4CCN(c5ccnc6cc(Cl)ccc56)CC4)CC3)ccnc2c1` was 99%; that for `COc1ccc2nccc([C@@H](O)CN3CCC(NC(=O)c4ccc5cc[nH]c5c4)CC3)c2c1.CS(=O)(=O)O` was 91%. Take `Cc1cccc(NC(=O)Nc2ccc(I)c(OCCN(C)C)c2)c1C`: the Inhibition turned out to be 96%. Compound `COc1ccc(C(F)(F)F)cc1N1CCN(CCCCNC(=O)c2ccc(NC(=O)c3ccc(Cl)cc3)cc2)CC1` returned an Inhibition of 94%. Compound `O=C(Nc1ccccc1Br)c1cn(-c2ccccc2)nc1-c1cccc([N+](=O)[O-])c1` yielded an Inhibition of 92%.

`COc1cccc2cc(C(=O)N[C@@H](CC(C)C)C(=O)N[C@H](C=NN3CCCC3=O)Cc3ccccc3)oc12` showed an Inhibition of 96%.

Compound `O=c1cc(NCCCNCc2cccc(C(F)(F)F)c2Cl)[nH]c2ccccc12` showed an Inhibition of 94%. `CN(C)CCNC(=O)[C@H](Cc1ccccc1)NC(=O)c1ccc(O)c(-c2ccc(Cl)c(Cl)c2)c1` registered an Inhibition of 98%. In turn, `COc1cc(C=NNc2ccnc3cc(Cl)ccc23)ccc1O` showed an Inhibition of 100%. In turn, `Cc1[nH]c(C)c(-c2ccc(OCc3ccc(F)cc3)cc2)c(=O)c1Cl` returned an Inhibition of 95%. To `CCn1c(-c2nonc2N)nc2c(-c3cccc(NC(=O)NC45CC6CC(CC(C6)C4)C5)c3)ncc(OCCCN)c21.O=C(O)C(F)(F)F` belongs 94%. `CC(COc1ccc2c(c1)OC(C)(C)CC2c1ccccc1)NCC(O)c1cccc(Cl)c1.Cl` (stereo not given): the Inhibition is 98%.

On to `CCC(C)(C)c1ccc(OCC(O)CN2CCCCC2)c(C(C)(C)CC)c1` (stereo not given), for which the Inhibition was 91%. Compound `COc1ccc2c(=NN=Cc3cccc(C)n3)cc(-c3ccccc3)[nH]c2c1` came in with an Inhibition of 97%. To `N#Cc1cnc(Nc2ccc(Oc3ccccc3)cc2)nc1Nc1cccc(S(N)(=O)=O)c1` belongs 96%; to `C[C@H](Nc1nc(C(Oc2ccccc2)c2ccccc2)nc2[nH]ncc12)c1ccccc1` (stereo not given in full), 100%. Compound `Cl.Nc1c2c(nc3ccc(NC(=O)CCCCCc4ccccc4)cc13)CCCC2` returned an Inhibition of 100%. Consider `CCCNC(=O)C1CCN(C(c2ccc(Cl)cc2)c2ccc(Cl)cc2)CC1`, for which the Inhibition is recorded as 98%. With `O=C(Nc1ccc(C(=O)N2CCN(CCN3CCN(c4cccc(C(F)(F)F)c4)CC3)CC2)cc1)c1cc(Cl)cc(Cl)c1`, the Inhibition turned out to be 100%. For `Cl.N#Cc1ccc2c(c1)CN(CCC1CCC(NC(=O)c3cc4ccccc4cc3N)CC1)CC2` (stereo not given), the Inhibition stood at 80%. `Nc1cccc(CNCc2cccc(-c3cccc(-c4nc5cc(C(F)(F)F)ccc5[nH]4)c3)c2)c1.O=C(O)C(F)(F)F` yielded an Inhibition of 100%. Consider `O=C(O)C(F)(F)F.c1cc(-c2ccc(CNC3CCOCC3)cc2)cc(-c2nc3ccccc3[nH]2)c1`, for which the Inhibition was 100%. Regarding `O=C(/C=C/c1ccc(Cl)c(Cl)c1)NCCCCCN1CCC(NC(=O)Nc2cc(F)cc(F)c2)CC1`, the Inhibition came out at 100%. In turn, `CCCC(CCC)n1ccc2c3c(N)nc(N)nc3ccc21.Cl` registered an Inhibition of 98%. Regarding `O=C(/C=C/c1ccc(Cl)c(Cl)c1)NCCCCCN1CCCN(C(=S)Nc2ccc(Cl)cc2)CC1`, the Inhibition is 86%. Compound `COc1cc(F)c2nccc([C@@H](O)CN3CCC(NCc4ccc5c(n4)NC(=O)CS5)CC3)c2c1` yielded an Inhibition of 100%.

Turning to `CC(=O)Nc1ccc(OCCN(Cc2ccccc2C(F)(F)F)c2ccc(C#N)c(C(F)(F)F)c2)cc1`, the Inhibition is 100%. Turning to `COc1ccc2nccc(NC(=O)N3CCC(NCc4cc5ccccc5[nH]4)CC3)c2n1.O=C(O)C(=O)O`, the Inhibition is listed as 85%. As to `Cc1ccc2ncc(Cl)c(CCN3CCC(NCc4ccc5c(n4)NC(=O)CS5)CC3)c2n1.Cl`, the Inhibition came to 90%. Compound `CCCCc1cc(NCC)nc(Nc2cccc(OC)c2)n1` yielded an Inhibition of 97%.

`CCS(=O)(=O)c1ccc(OC)c(Nc2nccc(-c3c(-c4cccc(NC(=O)c5c(F)cccc5F)c4)nn4ncccc34)n2)c1` had an Inhibition of 87%. `Br.NCC(=O)NC12CC3CC(CC(C3)C1)C2` yielded an Inhibition of 87%. Turning to `CCC[C@@H](C(=O)NCCc1cccc(OC)c1)N1C(=O)c2c(ccc(OC)c2OC)C1C(=O)Nc1c(C)cccc1C` (stereo not given in full), the Inhibition stood at 94%.
